Source: PubChem
IL1B secr inh = qHTS for Inhibitors of Inflammasome Signaling: IL-1-beta AlphaLISA Primary Screen. AID 743279, 2014. activity change, % at 57.5 µM. 360,000 tested, 4.7% active. THP-1 LPS/ATP IL-1B secretion, AlphaLISA, 16 h; hits give low values; in the data active = activity change below about -50%; inconclusive = mostly about -30% to -49%; note: % is set by controls: 0 for no effect and ±100 for the full control effect
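Secreted IL-1B measured by AlphaLISA bead assay after 16 h compound exposure of THP-1 cells; compounds (final up to 57.5 uM) added 1 h before LPS (250 ng/mL) and ATP (1.25 mM) stimulation; lower signal means less secretion.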
MCF10A rerep = A quantitative high throughput screen for small molecules that induce DNA re-replication in MCF 10a normal breast cells | MCF 10A DNA re-replication, Hoechst nuclear intensity, 48 h | Potency, µM (top dose mostly 46.1 µM), for inactives: top-dose activity, positive = re-replication, most hits filed as activators | 350,000 tested, 2.9% active | AID 624296, 2012; note: potency is the fitted concentration of half-maximal effect; % of control where 0% means no effect; nearly all actives have a fitted effect of over 50% in size
KB-3-1 cytotox = qHTS assay for MDR1-selective chemotherapeutics: Primary screen using the parental adenocarcinoma cell KB-3-1; KB-3-1 viability, CellTiter-Glo ATP luminescence, 72 h; Potency, µM (doses to about 46.1 µM), actives largely listed as cytotoxic; 400,000 tested, 1.4% active; note: potency is the fitted concentration of half-maximal effect; % is set by controls: 0 for no effect and ±100 for the full control effect; nearly all actives have a fitted effect of over 60% in size
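KB-3-1 cells, DMEM (no phenol red) + 10% FBS; compound by pin transfer, 72 h, 37 °C. Readout: CellTiter-Glo luminescence after 10 min. Data normalized, curve-fitted.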
SW480 rereplic = A quantitative high throughput screen for small molecules that induce DNA re-replication in SW480 colon adenocarcinoma cells | SW480 DNA re-replication, Hoechst DNA content imaging, 48 h | Potency, µM (series often up to 46.1 µM), inactives show top-dose re-replication activation, usual class: activators | 340,000 tested, 1.8% active; note: potency is the fitted concentration of half-maximal effect; % of control where 0% means no effect; nearly all actives have a fitted effect of over 55% in size
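Cells (250 per well) received 23 nL compound or DMSO by pin tool and were kept 48 hr at 37 C, 5% CO2. Nuclei were then stained with Hoechst for 40 min and scanned for DNA content.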
KB-V1 MDR tox = qHTS assay for MDR1-selective chemotherapeutics: Primary screen using the drug-selected MDR subline cells KB-V1; KB-V1 MDR cells viability, CellTiter-Glo, 72 h; Potency, µM (highest dose often 46.1 µM), most hits filed as cytotoxic; 400,000 tested, 3.4% active; AID 1347076, 2019; note: potency is the fitted concentration of half-maximal effect; % is set by controls: 0 for no effect and ±100 for the full control effect; nearly all actives have a fitted effect of over 60% in size
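Cells of the MDR subline KB-V1 are plated, dosed with compound at multiple concentrations, and incubated 72 h at 37 degrees C; CellTiter-Glo is then added and luminescence read after 10 min.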
* marks the source's active call; other numbers are inactive results; i = inactive; u = inconclusive; x = not tested or not shown; ! = a repeat was not active. Shown are actives, neighbours in structure and some others; about 9.9% of the full set was active somewhere. Unless noted, calls come from the whole dose curve; as a rule, active = well fitted curve in the direction sought with a large enough effect; inconclusive = small, poorly fitted or top-dose-only effect, or another doubt; inactive = no such curve, though single readings can be large; an effect the other way counts as inactive or inconclusive.

SMILES	IL1B secr inh	MCF10A rerep	KB-3-1 cytotox	SW480 rereplic	KB-V1 MDR tox
CC(=O)N1CCN(C2c3cccc4cccc(c34)C2NS(=O)(=O)c2ccccc2)CC1 (centres undefined)	20	-8%	i	-2%	i
COc1ccc(CCNC(=O)c2cnn(-c3cccc(C)c3)c2C2CCNCC2)cc1OC	x	x	i	x	i
Cc1sc2ncnc(N3CCC(C(=O)Nc4ccc(OC(F)F)c(Cl)c4)CC3)c2c1C	9	u	i	0%	i
O=C(Nc1cc(-c2nc3ncccc3o2)ccc1Cl)c1ccc([N+](=O)[O-])o1	-23	1.3µM*	3.7µM*	1.3µM*	u
CCc1cccc(NC(=O)c2nc(-c3ccncc3)no2)c1	x	x	i	x	u
O=C(NC1CCCCC1)c1ccc(CSc2nc3ccncc3n2Cc2cccc(F)c2)cc1	x	x	i	x	i
CCCN(CC(=O)Nc1ccccc1C)C(=O)C1CC(=O)N(c2ccccc2C(C)CC)C1 (centres undefined)	11	1%	i	-4%	i
CCOc1cc(/C=C2\C(=O)N(Cc3ccc(C)cc3)C(C)=C2C(=O)OC)ccc1O	-22	u	u	u	u
COC(=O)[C@@]12C[C@@H](CC(=O)NCc3cccc(C(F)(F)F)c3)C(=O)N(Cc3ccc4c(c3)OCO4)C1=CCC(C)(C)C2	-71*	x	u	x	21µM*
N#CCCN1CCCN(CCC#N)CCN(CCC#N)CCCN(CCC#N)CC1	12	1%	i	-5%	i
Cc1ccccc1C(=O)N1CCN=C1SCc1ccc([N+](=O)[O-])cc1	-77*	3%	i	-7%	u
Cc1oc(-c2ccccc2Cl)nc1CS(=O)CC(=O)NCc1ccc2c(c1)OCO2 (centres undefined)	-13	-5%	i	-11%	i
COC(=O)c1cnc(SCc2ccc(Cl)cc2)n1C	-3	-10%	i	1%	i
Cc1c(C#N)c(N)nc(Cl)c1C#N	-168*	-11%	i	3%	i
Cc1ccc(-c2ccc(OC(=O)c3ccc(=O)[nH]c3)c(C)c2)cc1	u	u	i	0%	i
Cc1ccc2c(C(=O)CNC3=NCCS3)c(C)[nH]c2c1	x	x	i	x	u
O=C(NC1CCCCC1)N1CCCCCC1	6	-3%	i	-7%	i
COc1cccc(OCC(O)CN2CCC(CN3C(=O)c4cccc5cccc(c45)C3=O)CC2)c1 (centres undefined)	-97*	u	i	u	i
O=[N+]([O-])c1cnc(Nc2ccc(Cl)cn2)c([N+](=O)[O-])c1	-55*	2%	i	u	i
O=C1C2C3CCC(CC3)C2C(=O)N1c1ccccc1 (centres undefined)	-8	14%	i	0%	i
CCOc1cc(C(=O)OCC(=O)Nc2cccc(S(=O)(=O)NC3=NCCCCC3)c2)cc(OCC)c1OCC	u	8%	i	-1%	8.2µM*
CC(C)OC(=O)/C(=C\c1cccc2ccccc12)NC(=O)c1ccccc1	-79*	u	i	-20%	u
CC(C)Sc1ncc(Cl)c(C(=O)Nc2ccc(S(=O)(=O)N(C)c3ccccc3)cc2)n1	x	x	i	x	i
COc1cccc(CNc2nc(NCC3CC3)nc3ccsc23)c1	-72*	x	i	x	u
COc1ccc(OC)c(CCNC(=O)Cn2nc(C)c3c(C)n(-c4ccc(C)cc4)nc3c2=O)c1	-67*	-2%	u	-24%	8.2µM*
SMILES	IL1B secr inh	MCF10A rerep	KB-3-1 cytotox	SW480 rereplic	KB-V1 MDR tox
CC(C)OCCCNC(=O)c1cccc2c1C(=O)c1ccc(Cl)cc1S2(=O)=O	-77*	1%	i	-1%	i
S=c1[nH]c2ccccc2n1CCc1ccncc1	-61*	4%	i	-1%	u
C=CCSC(=C(C#N)C#N)c1cc2c([nH]1)CCCC2	-115*	u	18µM*	u	u
O=C(c1ccc(-c2ccccc2)cc1)c1ccccc1C(=O)N1CCOCC1	4	7%	i	-20%	21µM*
COc1cc(/C=C2\SC(=S)N(CCC(=O)Nc3ccccc3)C2=O)cc(OC)c1OC	8	18µM*	i	-56%	i
COc1ccccc1Cn1c(=S)[nH]c2ccc(F)cc2c1=O	-73*	2%	i	-2%	i
COc1cccc(-n2c(=O)c3c(C)c(C)sc3n(CC(=O)NCc3ccccc3)c2=O)c1	x	x	i	x	i
O=[N+]([O-])c1ccccc1-c1cc(-c2cc(Cl)ccc2O)n[nH]1	-101*	u	i	-25%	u
COc1ccc(S(=O)(=O)N2CCOCC2)cc1NC(=O)CCCOc1ccc(C(C)=O)cc1	10	x	i	x	i
Cc1ccccc1-c1ccccc1CN1[C@@H](C(C)C)COCCS1(=O)=O	-14	u	u	1%	i
O=C(Nc1ccc2oc(-c3ccccc3)nc2c1)c1ccc2c(c1)OCCO2	-24	21µM*	u	u	8.2µM*
CC(=O)Nc1ccc(S(=O)(=O)N(CC(=O)NCC2CCCO2)Cc2ccccc2Cl)cc1 (centres undefined)	7	x	i	x	i
O=[N+]([O-])c1ccc(CC(Cl)c2ccccn2)cc1 (centres undefined)	-50*	2%	i	1%	i
CCOc1ccc2c(c1)C(=O)c1cc(OCC(=O)O)ccc1-2	-14	-2%	i	-5%	u
CCSc1ccccc1C(=O)Nc1ccc([N+](=O)[O-])cc1OC	0	-4%	i	1%	i
Cc1cc(-c2ccc(S(=O)(=O)Nc3ccc(Cl)cc3)cc2)on1	x	x	i	x	i
Clc1ccc(Cn2c(-c3cccnc3Cl)nc3ccccc32)cc1	3	19%	i	12%	i
CCCCCOC(=O)c1ccc(OC(=O)c2sc3ncn(Cc4cccc(F)c4)c(=O)c3c2C)cc1	x	x	i	x	i
Cc1ccc(-n2c(C)nc3c(cnn3-c3ccccc3)c2=O)cc1	x	x	u	x	16µM*
CC1CCCCC1NC(=O)C1CCN(c2c3c(nc4ncnn24)CCC3)CC1 (centres undefined)	0	3%	i	-4%	i
Cc1ccc(Cl)cc1N1CCN(C2(c3ccccc3)C(=O)c3ccccc3C2=O)CC1	x	x	i	x	i
CC(C)c1ccc(C2NC(=S)NC3=C2C(=O)CC(C)(C)C3)cc1 (centres undefined)	0	5%	i	0%	u
Cc1oc(=O)c(NC(=O)c2cccc(Cl)c2)cc1C(=O)c1ccccc1	u	u	i	21µM*	u
CCCn1nc(NS(=O)(=O)c2cccc3nonc23)c2cc3cc(C)ccc3nc21	-87*	1%	i	-5%	i
